# Results as given in PubChem BioAssay AID1850 (Southern Research Specialized Biocontainment Screening …, 2009).
# Screen size: about 310,000 compounds; about 1,000 (0.32%) were called active. Only a sample is shown. Results with a measured potency or affinity are listed apart. A number with no mark means an inactive call. The rule behind the calls is not given here.
# Assay: Inhibition of PhoP regulon, Salmonella typhi GFP reporter cells, confirmation, 4 h (AID 1850);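 note: 0% = induced wells with vehicle and 100% = uninduced wells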
# Settings: Salmonella Typhi PhoP-promoter GFP reporter, fluorescence, at 50 µM, active compounds read high
row,Structure (SMILES),inhibition
1,COc1cc(Cl)c(C)cc1NC(=O)CCCN1C(=O)CCC1=O,-6.87%
2,CN1CCN(C(=O)c2ccc(CS(=O)Cc3ccc(Cl)cc3)o2)CC1 (stereo unspecified),-3.59%
3,COc1cccc(CNS(=O)(=O)c2ccc(S(=O)(=O)NC3CC3)cc2)c1,0.68%
4,CCCc1cc(=O)oc2c3c(cc(OCC(=O)N4CCC[C@H]4C(=O)O)c12)OC(C)(C)CC3,-1.72%
5,COc1ccc(CNC(=O)CSc2nnnn2-c2ccc(O)cc2)cc1,4.45%
6,Cc1ccc(CN2CCC(CNS(=O)(=O)c3ccc(-c4ccc(=O)[nH]n4)s3)CC2)cc1,-17.1%
7,Cc1ccc(Nc2nc(N)nc(CSC(=S)N3CCN(c4ccccc4)CC3)n2)cc1,5.34%
8,COc1ccccc1NC(=O)Nc1ccc(CC#N)cc1,-23.3%
9,O=c1oc2ccccc2n1Cc1ccccc1F,0.75%
10,O=c1[nH]cc(NCCc2ccccc2)c(=O)[nH]1,2.68%
11,O=C(N/N=C/c1cc(Cl)ccc1O)c1ccc(Br)cc1,-15.2%
12,CC(=O)Nc1ccc(C(=O)N/N=C/c2cc(Br)cc(Br)c2O)cc1,-13.1%
13,O=C(N/N=C/c1cc([N+](=O)[O-])ccc1O)c1ccncc1,12.7%
14,O=C(CP(=O)(c1ccccc1)c1ccccc1)N/N=C/c1cc(Br)cc(Br)c1O,-0.96%
15,O=C(CNC(=O)c1ccncc1)N/N=C/c1cc(Br)ccc1O,14.9%
16,COc1c(Br)cc(Br)cc1/C=N/NC(=O)c1ccncc1,-12.1%
17,O=C(N/N=C/c1cccnc1)c1cccc(Cl)c1,41%
18,O=C(N/N=C/c1cc(Br)cc(Br)c1O)c1cccc(S(=O)(=O)N2CCOCC2)c1,17.9%
19,COc1ccccc1C(=O)Nc1nnc(SCC(=O)Nc2ccc3c(c2)oc2ccccc23)s1,-0.02%
20,COc1cc(/C=C2/NC(=O)NC2=O)ccc1OCC(=O)Nc1ccc(F)cc1,1.58%
21,C=CCn1c(CSc2ccc(C)cc2)n[nH]c1=S,2.92%

row,Structure (SMILES),inhibition
1,Cn1ncc(Cl)c1C(=O)N1CCN(c2ncccn2)CC1,10.1%
2,Cc1cccc(NC(=O)COC(=O)CCCC2=NS(=O)(=O)c3ccccc3N2)c1,-3.69%
3,C=C(C)CC1N(c2cccc(OC)c2)C(=O)C2C(C(=O)O)C3C=CC21O3 (stereo unspecified),-1.1%
4,CCCCn1c(=O)[nH]c(=O)c2c1nc(-c1cc(Br)ccc1OC)n2C,1.08%
5,O=C(CSC(=S)N1CCCC1)Nc1ncc(Cl)cc1Cl,-5.14%
6,CC(O)(CS(=O)(=O)Cc1ccccc1)C(=O)Nc1ccc(C(F)(F)F)cc1 (stereo unspecified),9.99%
7,CCc1ccccc1NC(=O)COc1cccc(-n2cnnn2)c1,-5.08%
8,CC(C)OCCCNC(=O)c1ccc(NC(=O)C2=CSCCO2)cc1,-8.42%
9,COc1ccc(S(=O)(=O)N2CCN(c3ncccn3)CC2)cc1[N+](=O)[O-],-20.4%
10,Cc1cc(Nc2ccccc2)n(-c2nc3ccccc3[nH]2)n1,-0.39%
11,Cc1ccc(Nc2cc(C)nn2-c2nc(C)cc(C)n2)cc1,5.85%
12,Cc1cc(C)n(-c2nc(O)cc(=O)[nH]2)n1,-1.88%
13,Cc1cc(C)n(-c2nnc(C)c(=O)[nH]2)n1,-0.21%
14,FC(F)(F)c1cccc(Oc2cc(C(F)(F)F)nc(-c3ccccn3)n2)c1,1.08%
15,CCOc1ccc(N2C(=O)C3ON(c4ccccc4)C(c4cccs4)C3C2=O)cc1 (stereo unspecified),9.38%
16,CCCCC(=O)N1CCN(c2nc3ccc(F)cc3s2)CC1,-7.63%
17,O=C1C(=O)c2ccc(-c3ccccc3)cc2-c2ccccc21,1.01%
18,Nc1ccc2c(c1)C(=O)C(=O)c1ccccc1-2,6.22%
19,Cc1cc(C)cc(NC2=C(N)C(=O)c3ccccc3C2=O)c1,-9.49%
20,Nc1ccc(Br)c2c1C(=O)c1ccccc1C2=O,-1.04%
21,COc1ccc(/C=C/C(=O)c2ccc(O)cc2)cc1CN1CCOCC1,-8.66%

row,Structure (SMILES),inhibition
1,CC(=O)Oc1ccc2c(=O)oc(-c3ccccc3C)nc2c1,-4.89%
2,CN(C)CCOC1c2ccccc2C=Cc2ccccc21,10.7%
3,O=C1N=C2SCCN2/C1=C\c1ccc(Cl)cc1,3.83%
4,O=C(NCc1nc(-c2ccccc2)no1)c1cccs1,-6.48%
5,COc1cccc(/C=N/NC(=O)CN2CC(c3ccccc3)CC2=O)c1OC (stereo unspecified),-3.73%
6,COc1cccc(/C=N/NC(=O)CN2CC(c3ccccc3)CC2=O)c1O (stereo unspecified),3.81%
7,COc1cc(OC)c(C2=NOC(C(=O)N3CCc4ccccc4C3)C2)cc1Cl (stereo unspecified),-5.06%
8,COC(=O)c1cccc(N(CC(=O)NC2CCCCC2)C(=O)CNC(=O)c2cccs2)c1,7.52%
9,COc1ccc(CNc2nc3ccccc3n2CCN2CCCCC2)cc1,-9.45%
10,CCN(CC)c1ccc(CNc2nc3ccccc3n2CCN2CCOCC2)cc1,6.95%
11,COC(=O)N/N=C/c1ccccc1,3.82%
12,COC(=O)N/N=C/c1ccccc1Cl,9.79%
13,O=C(CSc1ccc2c(c1)OCCO2)NC(=O)Cc1ccccc1,-0.51%
14,Cc1cccc(/C=C/c2onc(C)c2S(=O)(=O)N2CCC(C(=O)N3CCCCCC3)CC2)c1,-16.2%
15,CCOC(=O)c1cc2c(=O)n3ccccc3nc2n(C)c1=NC(=O)c1c(-c2c(F)cccc2Cl)noc1C,-5.85%
16,CC1CCCCN1CCCNC(=O)c1ccc(Br)cc1 (stereo unspecified),8.17%
17,CC(C)CNC(=O)COC(=O)c1ccc(Cl)c(S(=O)(=O)N2CCc3ccccc32)c1,1.54%
18,C[C@H](NCCc1ccc(O)cc1)[C@H](O)c1ccc(O)cc1,-4.37%
19,C[C@@H](NCCc1ccc(O)cc1)[C@@H](O)c1ccc(O)cc1,-9.6%
